These results are taken from PubChem BioAssay (Tox21).

Inconclusive results are not listed. Entries that show only a call come without a potency. Active and inactive are the calls of the source. The call rests on the fitted dose curve; in most records, active means well fitted cell-killing curve with a large enough effect in the repeat runs; inconclusive means weak or mixed curves, or effect the other way; inactive means flat fitted curve, though single readings scatter.
Potency means the concentration at half of the fitted maximal effect.

A short description of this assay: qHTS assay to identify small molecule antagonists of the estrogen receptor alpha (ER-alpha) signaling pathway using the BG1 cell line in the presence of 0.1 nM 17-beta-estradiol - cell viability counter screen (AID 1259241). Further: nearly all actives have a fitted effect of over 40% in size. The following applies: VM7Luc4E2 (BG1) viability, CellTiter-Fluor protease, 22 h, 0.1 nM estradiol agonist added; series mostly up to 92.4 µM. The source says: National Center for Advancing Translational Sciences [NCATS]
NIH Chemical Genomics Center [NCGC]
U.S. Environmental Protection Agency [EPA]
National Institutes of Environmental Health Sciences [NIEHS]
National Toxicology Program [NTP]
U.S. Food and Drug Administration [FDA]
Estrogen receptor (ER), a member of the nuclear hormone receptor plays an important role in development, metabolic homeostasis and reproduction. Two subtypes of ER, ER-alpha and ER-beta, have similar expression patterns with some uniqueness in both types. Endocrine disrupting chemicals (EDCs) and their interactions with steroid hormone receptors like ER causes disruption of normal endocrine function. Therefore, it is important to understand the effect of environmental chemicals in ER signaling pathway. For identifying ER antagonists, VM7Luc4E2 cell line was used to screen against Tox21 compound libraries.
VM7Luc4E2 cell line (provided by Denison MS, University of California) endogenously express full-length ER-alpha and is stably transfected with a plasmid containing four estrogen responsive elements (ERE) upstream of a luciferase reporter gene. The current screening for identification of ER-alpha inhibitors against Tox21 compound libraries used lower concentration (0.1 nM) of 17beta-Estradiol as a stimulator. The cytotoxicity of the Tox21 compound libraries against VM7Luc4E2 cell line was tested by measuring live-cell protease activity using CellTiter-Fluor assay in the same wells.
Tox21 Assay Protocol Summary:
VM7Luc4E2 cells were cultured in phenol red free assay medium containing 10% charcoal stripped FBS for 5 days prior to the assay. The cells were dispensed at 4,000 cells/well in 4 uL of assay medium into white wall/solid-bottom 1536-well plates (Corning Life Sciences, Corning, NY) using a Multidrop Combi (ThermoFisher Scientific, Waltham, MA) dispenser. After the assay plates were incubated at 37C and 5% CO2 for 24 hr, 23 nL of compounds dissolved in DMSO, positive controls or DMSO only was transferred to the assay plates by a Pintool station (Kalypsys, San Diego, CA). The transfer of compounds was followed by the addition of 1 uL of 0.1 nM (final concentration) agonist (17beta-Estradiol)/assay medium using a Flying Reagent Dispenser (FRD, Aurora Discovery, San Diego, CA). The plates were incubated at 37C and 5% CO2 for 22 hr. For cytotoxicity assay, 1 uL of CellTiter-Fluor reagent (Promega Corporation, Madison, WI) was added to each well using the FRD and after 30 min incubation at 37C and 5% CO2, The fluorescence intensity was measured using ViewLux plate reader (PerkinElmer, Shelton, CT).
A general note: In qHTS, concentration-response curves come from the screen itself.
As for `Nc1cccc(S(=O)(=O)c2cccc(N)c2)c1`, the Potency result is “inactive”.

Consider `C=CC(=O)OCCOCCOC(=O)C=C`, for which the Potency is 61.4 µM (active).

Consider `O=C(O)C(S)C(S)C(=O)O` (stereo not given), for which the Potency entry was “inactive”.

Regarding `C[C@H]1C[C@H]2[C@@H]3CCC4=CC(=O)C=C[C@]4(C)[C@@]3(Cl)[C@@H](O)C[C@]2(C)[C@@]1(O)C(=O)CO`, the Potency entry is “inactive”.

On to `O=C1OC(CN2CCOCC2)CN1/N=C/c1ccc([N+](=O)[O-])o1` (stereo not given), for which the Potency result is “inactive”.

In the case of `O=C(O)C1(C(=O)Nc2ccc(Cl)cc2Cl)CC1`, the Potency result was “inactive”.

Consider `CCCCc1ncc(/C=C(\Cc2cccs2)C(=O)O)n1Cc1ccc(C(=O)O)cc1`, for which the Potency entry was “inactive”.

With `ClCCOCCOCCCl`, the Potency result is “inactive”.

Consider `CCCCCCCCCc1ccc(OCCOCCO)cc1`, for which the Potency is 8.1 µM (active).

Take `CCc1c(C(=O)NN2CCCCC2)nn(-c2ccc(Cl)cc2Cl)c1-c1ccc(Br)cc1`: the Potency result is “inactive”.

`O=C1OC(=O)C2C3C=CC(C3)C12` (stereo not given): the Potency entry was “inactive”.

For the compound `COC(C)OC`, the Potency result is “inactive”.

Regarding `CCO[C@H](Cc1ccc(OCCc2ccc(OS(C)(=O)=O)cc2)cc1)C(=O)O`, the Potency entry is “inactive”.

Take `CC(COCCO)OCCO` (stereo not given): the Potency result is “inactive”.

In the case of `COc1cc2nc(Cl)nc(N)c2cc1OC`, the Potency result is “inactive”.

With `CCCCc1nc2cccnc2n1Cc1ccc(-c2ccccc2-c2nnn[nH]2)cc1`, the Potency entry is “inactive”.

On to `CCO[Si](CCCCl)(OCC)OCC`, for which the Potency entry was “inactive”.

In the case of `O=C(O)c1nc(Cl)c(Cl)c(Cl)c1Cl`, the Potency entry was “inactive”.

For `Cc1ncc(CO)c(C=O)c1O`, the Potency entry is “inactive”.

On to `COC(C)(C)CCO`, for which the Potency entry is “inactive”.

Turning to `OC[C@H]1O[C@@H](OCCc2ccc(O)cc2)[C@H](O)[C@@H](O)[C@@H]1O`, the Potency result was “inactive”.

Turning to `CN(C)C(=O)NC1(c2ccccc2)CCN(CC[C@@]2(c3ccc(F)c(F)c3)CN(C(=O)c3ccccc3)CCO2)CC1`, the Potency entry was “inactive”.

Take `COc1cc2nc(N3CCN(C(=O)C4COc5ccccc5O4)CC3)nc(N)c2cc1OC` (stereo not given): the Potency entry is “inactive”.

For `CNCCCN1c2ccccc2CCc2ccccc21`, the Potency entry was “inactive”.

Turning to `O=[N+]([O-])c1cccc(S(=O)(=O)O)c1`, the Potency result is “inactive”.

In the case of `C[N+]1(CC2COC(c3ccccc3)(C3CCCCC3)O2)CCCCC1` (stereo not given), the Potency result is “inactive”.

For `C#Cc1cccc(Nc2ncnc3cc(OCCOC)c(OCCOC)cc23)c1`, the Potency result was “inactive”.

For `COCC(C)OC(C)=O` (stereo not given), the Potency entry was “inactive”.

Turning to `C[C@H](CCC(=O)O)[C@H]1CC[C@H]2[C@@H]3CC[C@@H]4C[C@H](O)CC[C@]4(C)[C@H]3C[C@H](O)[C@]12C`, the Potency result is “inactive”.

Regarding `C=CC1CC2C=CC1C2` (stereo not given), the Potency entry is “inactive”.

In the case of `CCCCCCc1ccc(-c2ccc(C#N)cc2)cc1`, the Potency entry was “inactive”.

Turning to `CC1=CCCC(C)(C)C12CCC(C)O2` (stereo not given), the Potency result was “inactive”.

As to `Brc1c2ccccc2cc2ccccc12`, the Potency entry was “inactive”.

Regarding `NS(=O)(=O)c1ccc(N2CCCCS2(=O)=O)cc1`, the Potency result is “inactive”.

On to `O=C(O)c1ccc(-n2nc(-c3ccccc3O)nc2-c2ccccc2O)cc1`, for which the Potency entry was “inactive”.

With `C1CCCNCCC1`, the Potency entry is “inactive”.

As for `CCC(CC)Nc1ccc(C)c(C)c1`, the Potency entry was “inactive”.

As to `C[N+](C)(C)CCOC(=O)CCC(=O)OCC[N+](C)(C)C`, the Potency entry was “inactive”.

As for `COCCCN1CCC(NC(=O)c2cc(Cl)c(N)c3c2OCC3)CC1`, the Potency result was “inactive”.

In the case of `COS(=O)(=O)C(F)(F)F`, the Potency entry was “inactive”.
